According to the supplement of paper PMC9262897, “Low-cost anti-mycobacterial drug discovery using engineered E. coli” (Nature Communications, 2022):
Structures can show the parent of a compound that is named as a salt. ± gives the standard deviation of the averaged measurements.

Legend:
Test in all cases: growth (OD600 after 10 h); higher = more growth (less inhibition)
[1] = system: E. coli TESEC Alr+ wild-type control; details: compound 0.1 mM; raw OD600 reference: median of DMSO wells 0.241, cell-free background 0.041
Protocol: (§1)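 TESEC Mtb Alr E. coli, or the Alr+ wild-type control, in 384-well plates with Prestwick library compounds at 0.1 mM and 1% DMSO, across arabinose induction levels of 1E3 to 1E7 nM. Growth is read as OD600 after 10 h at 37 °C in triplicate biological replicates.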

E. coli TESEC Mtb Alr [2] = details: compound 0.1 mM
Protocol: as §1

E. coli TESEC Mtb Asd = details: compound 0.1 mM
Protocol: (§2)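 TESEC E. coli strains in which the native enzyme is deleted and replaced by arabinose-inducible Mtb Asd, DapB, CysH or TrpD, each grown in its selective medium. Strains were screened against the Prestwick library at 0.1 mM and 1% DMSO in 384-well format at low and high arabinose induction. Growth is read as OD600 after 10 h in triplicate.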

E. coli TESEC Mtb DapB = details: compound 0.1 mM
Protocol: as §2

[3] = system: E. coli TESEC Alr+ wild-type control; details: compound 0.1 mM; raw OD600 reference: median of DMSO wells 0.49, cell-free background 0.052
Protocol: (§3)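 TESEC Mtb Alr E. coli (ΔaraC ΔtolC ΔentC Δalr ΔdadX, arabinose-inducible Mtb Alr) or the Alr+ wild-type control strain, grown in defined M9-fructose medium without D-alanine in 96-well plates with Prestwick library compounds at 0.1 mM and 1% DMSO. Low Alr induction is 0.1 µM arabinose and high induction is 10 mM arabinose.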

E. coli TESEC Mtb Alr [4] = details: compound 0.1 mM; remark: listed apart in the source
Protocol: as §3

[5] = arabinose 1000 nM, raw OD600 reference: median of DMSO wells 0.294, cell-free background 0.041
[6] = arabinose 10000 nM, raw OD600 reference: median of DMSO wells 0.264, cell-free background 0.041
[7] = arabinose 100000 nM, raw OD600 reference: median of DMSO wells 0.201, cell-free background 0.041
[8] = arabinose 1000000 nM, raw OD600 reference: median of DMSO wells 0.193, cell-free background 0.041
[9] = arabinose 10000000 nM, raw OD600 reference: median of DMSO wells 0.146, cell-free background 0.041
[10] = arabinose induction (level): High, raw OD600 reference: median of DMSO wells 0.331, cell-free background 0.041
[11] = arabinose induction (level): Low, raw OD600 reference: median of DMSO wells 0.417, cell-free background 0.041
[12] = arabinose induction (level): High, raw OD600 reference: median of DMSO wells […], cell-free background 0.041
[13] = arabinose induction (level): Low, raw OD600 reference: median of DMSO wells 0.227, cell-free background 0.041
[14] = arabinose 100 nM, raw OD600 reference: median of DMSO wells 0.413, cell-free background 0.052
[15] = arabinose 10000000 nM, raw OD600 reference: median of DMSO wells […], cell-free background 0.052

Row | SMILES | growth [1] | growth (E. coli TESEC Mtb Alr [2]; [5]) | growth (E. coli TESEC Mtb Alr [2]; [6]) | growth (E. coli TESEC Mtb Alr [2]; [7]) | growth (E. coli TESEC Mtb Alr [2]; [8]) | growth (E. coli TESEC Mtb Alr [2]; [9]) | growth (E. coli TESEC Mtb Asd; [10]) | growth (E. coli TESEC Mtb Asd; [11]) | growth (E. coli TESEC Mtb DapB; [12]) | growth (E. coli TESEC Mtb DapB; [13]) | growth [3] | growth (E. coli TESEC Mtb Alr [4]; [14]) | growth (E. coli TESEC Mtb Alr [4]; [15])
1 | C[C@@H]1CCC[C@H](C)N1NC(=O)c1ccc(Cl)c(S(N)(=O)=O)c1 [Clopamide] | 0.235 ± 0.0084 | 0.294 ± 0.02 | 0.251 ± 0.0061 | 0.217 ± 0.022 | 0.173 ± 0.0061 | 0.135 ± 0.002 | 0.283 ± 0.036 | 0.354 ± 0.031 | 0.199 ± 0.01 | 0.225 ± 0.0079 | 0.581 ± 0.048 | 0.419 ± 0.011 | 0.345 ± 0.015
2 | COc1ccccc1N1CCN(CC(O)COc2cccc3ccccc23)CC1 (stereo unspecified) [Naftopidil dihydrochloride] | 0.0455 ± 0.00068 | 0.0439 ± 0.0023 | 0.0416 ± 0.00044 | 0.0537 ± 0.0089 | 0.0425 ± 0.001 | 0.0492 ± 0.0015 | 0.0476 ± 0.00036 | 0.0516 ± 0.0046 | 0.0582 ± 0.0019 | 0.0626 ± 0.0085 | 0.0532 ± 0.0005 | 0.4077 ± 0.0026 | 0.0524 ± 0.0021
3 | C[C@]12CC[C@H]3[C@@H](CCC4=CC(=O)CC[C@@]43C)[C@@H]1CC[C@@H]2C(=O)CO [Deoxycorticosterone] | 0.119 ± 0.0025 | 0.163 ± 0.022 | 0.152 ± 0.0059 | 0.122 ± 0.0033 | 0.107 ± 0.002 | 0.127 ± 0.006 | 0.363 ± 0.012 | 0.245 ± 0.01 | 0.136 ± 0.008 | 0.165 ± 0.0069 | 0.333 ± 0.018 | 0.362 ± 0.022 | 0.157 ± 0.0071
4 | CC(=O)[C@@]12O[C@](C)(c3ccccc3)O[C@@H]1C[C@H]1[C@@H]3CCC4=CC(=O)CC[C@]4(C)[C@H]3CC[C@@]12C [Algestone acetophenide] | 0.232 ± 0.0045 | 0.323 ± 0.053 | 0.265 ± 0.029 | 0.173 ± 0.031 | 0.115 ± 0.0061 | 0.211 ± 0.0087 | 0.231 ± 0.0044 | 0.278 ± 0.038 | 0.15 ± 0.015 | 0.171 ± 0.0092 | 0.381 ± 0.016 | 0.413 ± 0.011 | 0.117 ± 0.013
5 | COc1ccccc1N1CCN(CCCNc2cc(=O)n(C)c(=O)n2C)CC1 [Urapidil hydrochloride] | 0.224 ± 0.0078 | 0.274 ± 0.021 | 0.259 ± 0.0036 | 0.173 ± 0.017 | 0.17 ± 0.004 | 0.137 ± 0.0051 | 0.28 ± 0.038 | 0.455 ± 0.065 | 0.183 ± 0.017 | 0.201 ± 0.015 | 0.713 ± 0.029 | 0.409 ± 0.017 | 0.326 ± 0.011
6 | CCCc1cc(C(N)=S)ccn1 [Prothionamide] | 0.245 ± 0.011 | 0.295 ± 0.0059 | 0.269 ± 0.013 | 0.184 ± 0.028 | 0.174 ± 0.014 | 0.136 ± 0.0019 | 0.231 ± 0.011 | 0.388 ± 0.046 | 0.208 ± 0.013 | 0.221 ± 0.036 | 0.57 ± 0.0073 | 0.414 ± 0.013 | 0.36 ± 0.021
7 | CC(C)(C)NCC(O)COc1cccc2c1CC(O)C(O)C2 (stereo unspecified) [Nadolol] | 0.254 ± 0.016 | 0.303 ± 0.014 | 0.267 ± 0.0029 | 0.192 ± 0.025 | 0.2 ± 0.0078 | 0.137 ± 0.0026 | 0.336 ± 0.067 | 0.442 ± 0.0083 | 0.201 ± 0.02 | 0.259 ± 0.018 | 0.493 ± 0.12 | 0.408 ± 0.011 | 0.384 ± 0.015
8 | CCOC(=O)OC(C)OC(=O)[C@@H]1N2C(=O)[C@@H](NC(=O)[C@H](N)c3ccccc3)[C@H]2SC1(C)C (stereo partly specified) [Bacampicillin hydrochloride] | 0.239 ± 0.011 | 0.305 ± 0.011 | 0.269 ± 0.0047 | 0.356 ± 0.0077 | 0.17 ± 0.0089 | 0.198 ± 0.006 | 0.237 ± 0.13 | 0.325 ± 0.034 | 0.185 ± 0.016 | 0.188 ± 0.0087 | 0.611 ± 0.013 | 0.41 ± 0.0064 | 0.338 ± 0.017
9 | NCCc1c[nH]cn1 [Histamine dihydrochloride] | 0.24 ± 0.012 | 0.2947 ± 0.0029 | 0.258 ± 0.0056 | 0.192 ± 0.019 | 0.192 ± 0.011 | 0.139 ± 0.003 | 0.303 ± 0.062 | 0.403 ± 0.011 | 0.193 ± 0.015 | 0.23 ± 0.0077 | 0.501 ± 0.067 | 0.42 ± 0.011 | 0.312 ± 0.0092
10 | CCN(Cc1ccncc1)C(=O)C(CO)c1ccccc1 (stereo unspecified) [Tropicamide] | 0.24 ± 0.0069 | 0.308 ± 0.02 | 0.266 ± 0.0032 | 0.212 ± 0.027 | 0.174 ± 0.0051 | 0.158 ± 0.0048 | 0.289 ± 0.021 | 0.416 ± 0.022 | 0.19 ± 0.0057 | 0.249 ± 0.054 | 0.527 ± 0.08 | 0.413 ± 0.013 | 0.33 ± 0.0058
11 | COc1ccc(NS(=O)(=O)c2ccc(N)cc2)nn1 [Sulfamethoxypyridazine] | 0.2402 ± 0.0024 | 0.296 ± 0.011 | 0.236 ± 0.0055 | 0.226 ± 0.024 | 0.181 ± 0.0072 | 0.141 ± 0.0061 | 0.355 ± 0.042 | 0.393 ± 0.016 | 0.203 ± 0.012 | 0.22 ± 0.01 | 0.459 ± 0.011 | 0.408 ± 0.0075 | 0.367 ± 0.018
12 | Cc1nc2n(c(=O)c1CCN1CCC(c3noc4cc(F)ccc34)CC1)CCCC2 [Risperidone] | 0.237 ± 0.0077 | 0.305 ± 0.007 | 0.269 ± 0.014 | 0.175 ± 0.016 | 0.18 ± 0.0097 | 0.146 ± 0.0055 | 0.183 ± 0.032 | 0.315 ± 0.073 | 0.201 ± 0.024 | 0.261 ± 0.019 | 0.47 ± 0.027 | 0.397 ± 0.014 | 0.305 ± 0.023
13 | NC(=O)N1c2ccccc2C=Cc2ccccc21 [Carbamazepine] | 0.241 ± 0.0068 | 0.281 ± 0.0037 | 0.239 ± 0.0011 | 0.182 ± 0.032 | 0.173 ± 0.0066 | 0.142 ± 0.00057 | 0.36 ± 0.013 | 0.35 ± 0.059 | 0.194 ± 0.018 | 0.237 ± 0.046 | 0.491 ± 0.0058 | 0.405 ± 0.0088 | 0.272 ± 0.12
14 | C=CC1=C(C(=O)O)N2C(=O)[C@@H](NC(=O)/C(=N\OCC(=O)O)c3csc(N)n3)[C@H]2SC1 [Cefixime] | 0.0395 ± 0.00093 | 0.0377 ± 0.0006 | 0.0408 ± 0.00017 | 0.03693 ± 0.00032 | 0.0407 ± 0.00045 | 0.04003 ± 0.00021 | 0.0679 ± 0.013 | 0.048 ± 0.004 | 0.0696 ± 0.022 | 0.0479 ± 0.0042 | 0.0448 ± 0.00017 | 0.0456 ± 0.00035 | 0.054 ± 0.001
15 | CCN(CCCc1ccccc1)CCCc1ccccc1 [Alverine citrate salt] | 0.205 ± 0.011 | 0.221 ± 0.013 | 0.286 ± 0.0067 | 0.177 ± 0.0094 | 0.1472 ± 0.00053 | 0.156 ± 0.011 | 0.211 ± 0.032 | 0.4 ± 0.074 | 0.153 ± 0.0058 | 0.205 ± 0.054 | 0.48 ± 0.026 | 0.418 ± 0.0047 | 0.328 ± 0.0065
16 | CC(C)(C)NC(=O)[C@@H]1CN(Cc2cccnc2)CCN1C[C@@H](O)C[C@@H](Cc1ccccc1)C(=O)N[C@H]1c2ccccc2C[C@H]1O [Indinavir sulfate] | 0.2105 ± 0.00051 | 0.293 ± 0.014 | 0.241 ± 0.0041 | 0.221 ± 0.02 | 0.149 ± 0.0054 | 0.139 ± 0.004 | 0.239 ± 0.05 | 0.403 ± 0.025 | 0.216 ± 0.0067 | 0.286 ± 0.022 | 0.558 ± 0.12 | 0.422 ± 0.014 | 0.281 ± 0.01
17 | O=C(CCCN1CCN(c2ccccn2)CC1)c1ccc(F)cc1 [Azaperone] | 0.192 ± 0.0058 | 0.2624 ± 0.0023 | 0.294 ± 0.0053 | 0.164 ± 0.013 | 0.177 ± 0.0089 | 0.146 ± 0.0043 | 0.217 ± 0.017 | 0.326 ± 0.029 | 0.194 ± 0.0048 | 0.264 ± 0.05 | 0.395 ± 0.0085 | 0.423 ± 0.0076 | 0.304 ± 0.01
